From PubChem BioAssay (NCATS)
Results filed as inconclusive are left out. Active and inactive are the calls of the source. Unless noted, calls follow the shape of the dose curve; as a rule, active = well fitted curve in the direction sought with a large enough effect; inconclusive = small, poorly fitted or top-dose-only effect, or another doubt; inactive = no such curve, though single readings can be large; an effect the other way counts as inactive or inconclusive.

Experiments:
[1] = biological target: Thyrotropin receptor (Homo sapiens) (UniProt P16473); assay: qHTS Assay for Antagonists of the Thyroid Stimulating Hormone Receptor (AID 488980); also: series mostly up to about 58 µM; 0% is about no effect
Summary of the method: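 Inhibition of TSH-stimulated cAMP accumulation was quantified by homogeneous time-resolved FRET in TSHR-transfected HEK293 cells. Agonist: TSH, 4 nM final (EC80).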

[2] = biological target: D(1A) dopamine receptor (Homo sapiens) (UniProt P21728); assay: HTS Assay for Allosteric Agonists of the Human D1 Dopamine Receptor: Primary Screen for Agonists (AID 488981); also: 0% is about no effect
Sequence of D(1A) dopamine receptor (Homo sapiens) (P21728 whole entry, looked up): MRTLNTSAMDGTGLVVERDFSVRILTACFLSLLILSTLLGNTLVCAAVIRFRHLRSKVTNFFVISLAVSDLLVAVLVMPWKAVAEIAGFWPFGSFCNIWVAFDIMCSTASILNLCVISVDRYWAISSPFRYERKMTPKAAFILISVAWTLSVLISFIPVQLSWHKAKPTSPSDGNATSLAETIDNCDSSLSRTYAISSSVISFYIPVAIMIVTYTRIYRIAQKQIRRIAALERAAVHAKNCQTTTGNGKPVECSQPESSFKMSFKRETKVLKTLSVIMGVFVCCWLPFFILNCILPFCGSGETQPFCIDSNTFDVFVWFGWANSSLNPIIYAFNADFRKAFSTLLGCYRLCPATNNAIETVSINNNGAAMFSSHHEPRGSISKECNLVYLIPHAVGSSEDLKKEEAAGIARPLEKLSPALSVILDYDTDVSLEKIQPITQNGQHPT
Summary of the method: (§1)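 Calcium flux in an inducible, force-coupled HEK293 Trex D1 line (overnight at 30 C): agonist mode is the 180 s kinetic read after compound; potentiator mode is the following 180 s read after dopamine at EC20.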

[3] = biological target: D(1A) dopamine receptor (Homo sapiens) (UniProt P21728); assay: HTS Assay for Allosteric Agonists of the Human D1 Dopamine Receptor: Primary Screen for Potentiators (AID 488982); also: 0% is about no effect
Summary of the method: as §1

[4] = biological target: Thyrotropin-releasing hormone receptor (Homo sapiens) (UniProt P34981); assay: qHTS for Small Molecule Agonists and Allosteric Enhancers of Human TRH Receptor: Validation Screen for Agonists (AID 493127;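 active = calcium activation more than 3 SD above the typical response in the agonist read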;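 also: intracellular calcium rise by fluo-8 fluorescence before TRH EC20 addition; 0% is about no effect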); details: TRH receptor agonist cell assay; at 2 µM; active compounds read high
Summary of the method: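 Cells 2000/well, 10% FCS, 18 h 33.5C/5% CO2 → fluo-8 Ca dye, RT 30 min–1.5 h → FDSS baseline 10 × 1 s → compound added → 230 cycles (1 s/cycle) agonist mode. TRH controls.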

[5] = qHTS for Inhibitors of Cell Surface uPA Generation: Validation Assay (AID 493164); also: 0% is about no effect
Summary of the method: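 RAW 264.7 cells (4000/well) were plated overnight, then exposed for 18 h at 37 C, 5% CO2 to compounds in a 7-point 1:5 titration (2.45 nM–38.3 uM final). Intracellular ATP was read by ATP-Lite luminescence.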

[6] = biological target: Galactokinase (Homo sapiens) (UniProt P51570); assay: qHTS Validation Assay for Inhibitors of Human Galactokinase (GALK) (AID 493189); also: 0% is about no effect
Sequence of Galactokinase (Homo sapiens) (P51570 whole entry, looked up): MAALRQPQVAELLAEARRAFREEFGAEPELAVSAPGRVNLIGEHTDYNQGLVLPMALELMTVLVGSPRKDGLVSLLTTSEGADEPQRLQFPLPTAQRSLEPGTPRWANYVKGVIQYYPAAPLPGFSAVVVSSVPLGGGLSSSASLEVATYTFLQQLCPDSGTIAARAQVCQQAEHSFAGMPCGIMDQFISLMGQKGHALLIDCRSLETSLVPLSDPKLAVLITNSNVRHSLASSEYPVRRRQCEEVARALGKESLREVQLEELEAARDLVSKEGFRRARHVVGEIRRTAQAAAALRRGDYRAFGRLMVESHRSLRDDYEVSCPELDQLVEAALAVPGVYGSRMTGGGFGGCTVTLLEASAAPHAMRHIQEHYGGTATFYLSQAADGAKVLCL
Summary of the method: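 Enzyme activity is inferred from ATP consumption: human GALK phosphorylates galactose (100 uM) using 35 uM ATP for 1 h at room temperature, and luciferase-based Kinase-Glo Plus reports unconsumed ATP.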

[7] = Validation screen for small molecules that induce DNA re-replication in SW480 colon adenocarcinoma cells (AID 504364); also: 0% is about no effect
Summary of the method: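 250 cells/well; compound pinned in; 48 hr, 37 C, 5% CO2; Hoechst added, 40 min; nuclear fluorescence imaged, 405 ex / 500-530 em; re-replication scored as increase in high-intensity nuclei.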

[8] = biological target: Phosphoglycerate kinase, glycosomal (Trypanosoma brucei brucei) (UniProt P07378); assay: qHTS Validation Assay to Find Inhibitors of Phosphoglycerate Kinase (AID 504547);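 also: control wells lack PGK and mark full inhibition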
Sequence of Phosphoglycerate kinase, glycosomal (Trypanosoma brucei brucei) (P07378 whole entry, looked up): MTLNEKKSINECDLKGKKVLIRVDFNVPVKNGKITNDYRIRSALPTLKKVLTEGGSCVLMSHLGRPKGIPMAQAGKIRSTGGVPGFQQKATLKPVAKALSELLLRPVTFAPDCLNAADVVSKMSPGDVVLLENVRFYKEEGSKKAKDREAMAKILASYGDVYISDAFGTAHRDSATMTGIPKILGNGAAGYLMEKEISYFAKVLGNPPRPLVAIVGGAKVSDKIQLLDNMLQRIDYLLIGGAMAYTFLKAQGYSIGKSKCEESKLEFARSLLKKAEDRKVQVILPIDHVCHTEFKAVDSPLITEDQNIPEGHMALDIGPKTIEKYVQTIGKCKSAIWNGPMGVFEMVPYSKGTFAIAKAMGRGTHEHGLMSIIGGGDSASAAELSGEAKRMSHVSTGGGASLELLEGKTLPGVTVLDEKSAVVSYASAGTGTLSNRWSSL
Summary of the method: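 Inhibition of the enzyme is judged by a Kinase-Glo Plus luminescent signal following a one-hour incubation at room temperature. Because 1,3-BPG is unstable, it is made in situ by GAPDH at 100nM final; no-PGK wells define the baseline.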

[9] = biological target: Voltage-gated inwardly rectifying potassium channel KCNH2 (Homo sapiens) (UniProt Q12809); assay: qHTS Assay for Small Molecule Inhibitors of the Human hERG Channel Activity (AID 588834);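 also: top concentration of the series differs between compounds; % is scaled to controls: 0 for no effect and ±100 for the full control effect; lower thallium flux fluorescence means stronger hERG block; nearly all actives have a fitted effect of over 50% in size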
Sequence of Voltage-gated inwardly rectifying potassium channel KCNH2 (Homo sapiens) (Q12809 whole entry, looked up): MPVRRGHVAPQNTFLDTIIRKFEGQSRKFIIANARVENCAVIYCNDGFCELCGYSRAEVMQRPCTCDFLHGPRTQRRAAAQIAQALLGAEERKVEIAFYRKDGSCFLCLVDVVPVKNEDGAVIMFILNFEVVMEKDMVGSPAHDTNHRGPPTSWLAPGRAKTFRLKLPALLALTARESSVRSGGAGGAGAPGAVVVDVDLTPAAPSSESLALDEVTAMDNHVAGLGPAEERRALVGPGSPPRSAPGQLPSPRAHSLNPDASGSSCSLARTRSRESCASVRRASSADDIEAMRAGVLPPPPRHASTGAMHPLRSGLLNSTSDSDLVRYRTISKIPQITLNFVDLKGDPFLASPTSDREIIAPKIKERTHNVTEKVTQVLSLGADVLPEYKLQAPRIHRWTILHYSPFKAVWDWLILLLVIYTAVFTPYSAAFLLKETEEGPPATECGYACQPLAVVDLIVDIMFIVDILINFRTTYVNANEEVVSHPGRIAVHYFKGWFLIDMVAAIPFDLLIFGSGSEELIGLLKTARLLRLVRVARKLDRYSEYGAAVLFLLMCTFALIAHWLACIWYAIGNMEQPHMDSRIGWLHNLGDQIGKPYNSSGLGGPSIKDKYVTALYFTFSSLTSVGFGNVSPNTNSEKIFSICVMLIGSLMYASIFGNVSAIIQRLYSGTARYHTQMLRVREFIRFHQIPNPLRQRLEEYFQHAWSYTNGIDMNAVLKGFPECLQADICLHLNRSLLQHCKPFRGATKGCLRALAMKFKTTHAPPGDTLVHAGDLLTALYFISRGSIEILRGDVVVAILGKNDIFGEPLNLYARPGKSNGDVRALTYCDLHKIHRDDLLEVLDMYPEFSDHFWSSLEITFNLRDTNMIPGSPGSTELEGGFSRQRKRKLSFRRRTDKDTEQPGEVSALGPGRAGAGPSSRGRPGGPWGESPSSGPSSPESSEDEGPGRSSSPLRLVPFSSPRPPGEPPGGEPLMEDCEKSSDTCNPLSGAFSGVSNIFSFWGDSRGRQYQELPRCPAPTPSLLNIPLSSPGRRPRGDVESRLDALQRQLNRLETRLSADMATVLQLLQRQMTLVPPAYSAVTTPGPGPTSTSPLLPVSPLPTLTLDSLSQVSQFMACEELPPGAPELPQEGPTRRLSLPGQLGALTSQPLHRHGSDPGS
Summary of the method: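 Blockade is seen as reduced FluxOR thallium-flux fluorescence in U2OS cells expressing hERG from a BacMam construct, in Opti-MEM with 2% FCS. Concentration-response data fitted to the Hill equation for AC50.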

[10] = biological target: Glutaminase kidney isoform, mitochondrial (Homo sapiens) (UniProt O94925); assay: qHTS for Inhibitors of Glutaminase (GLS): LOPAC Validation (AID 624146); also: potency is read from the fitted curve at half-maximal effect; nearly all actives have a fitted effect of over 60% in size
Sequence of Glutaminase kidney isoform, mitochondrial (Homo sapiens) (O94925 whole entry, looked up, canonical isoform): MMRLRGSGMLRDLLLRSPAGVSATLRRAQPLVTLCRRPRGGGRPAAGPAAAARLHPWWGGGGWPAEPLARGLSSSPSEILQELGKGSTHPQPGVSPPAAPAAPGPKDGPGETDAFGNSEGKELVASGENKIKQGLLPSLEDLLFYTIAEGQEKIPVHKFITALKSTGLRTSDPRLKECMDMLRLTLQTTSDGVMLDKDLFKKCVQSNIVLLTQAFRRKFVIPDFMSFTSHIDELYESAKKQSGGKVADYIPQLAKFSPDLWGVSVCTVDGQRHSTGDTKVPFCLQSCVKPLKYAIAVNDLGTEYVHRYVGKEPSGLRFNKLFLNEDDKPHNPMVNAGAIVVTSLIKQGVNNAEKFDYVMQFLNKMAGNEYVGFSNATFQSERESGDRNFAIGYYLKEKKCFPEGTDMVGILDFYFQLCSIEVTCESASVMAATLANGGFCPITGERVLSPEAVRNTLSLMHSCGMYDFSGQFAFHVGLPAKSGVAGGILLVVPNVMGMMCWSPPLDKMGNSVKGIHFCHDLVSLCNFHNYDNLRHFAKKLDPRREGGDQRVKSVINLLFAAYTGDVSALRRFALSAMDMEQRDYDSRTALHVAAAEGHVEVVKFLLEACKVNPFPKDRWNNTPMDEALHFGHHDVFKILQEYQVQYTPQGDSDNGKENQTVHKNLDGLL
Summary of the method: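 Read-out is an Amplex red fluorescence increase coupled through glutamate oxidase and HRP, measured before and after 30 min room-temperature incubation. hKGA is in 45 mM KH2PO4 (pH 8.2) with 0.02% Tween-20; glutamine added as 1mM solution.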

[11] = qHTS of Trypanosoma Brucei Inhibitors: LOPAC Validation (AID 624147); also: 0% is about no effect
Summary of the method: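 Enzyme and substrate buffer are dispensed first and compound is pin-transferred. ADP at 130 uM final then starts the reaction, which runs 45 min at room temperature. Detection reagent is added for 10 min before luminescence is imaged.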

[12] = biological target: Glucagon-like peptide 1 receptor (Homo sapiens) (UniProt P43220); assay: qHTS of GLP-1 Receptor Agonists: LOPAC Validation (AID 624148);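 also: luminescence from a luciferase reporter switched on by cAMP; 0% is about no effect; higher luminescence signal means agonism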
Summary of the method: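 Agonism scored as increased luciferase luminescence driven by cAMP in HEK293 clones carrying GLP-1R. Cells settled 12 hours, received compound for 4-6 hr at 37 deg C, 5% CO2, and were read after 12 min detection reagent at RT.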

[13] = qHTS of Nrf2 Activators: LOPAC Validation (AID 624149); also: 0% is about no effect
Summary of the method: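 Luminescence read-out of ARE-luciferase activation: AREc32_Fluc cells treated with compounds for 24 hr at 37 deg C, then lysed with Steady-Glo for 30 min at room temperature before reading.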

[14] = HTS Assay for Allosteric Antagonists of the Human D2 Dopamine Receptor: Hit Validation in HTRF (AID 624455);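 also: stable D1 dopamine receptor cell line scored for blocking the D1 response; % is scaled to controls: 0 for no effect and ±100 for the full control effect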
Summary of the method: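 First, antagonism was screened by calcium flux in a force-coupled, inducible Hek293 Trex D2 line challenged with EC80 dopamine. Hits then went into an HTRF assay in cells stably expressing D1, testing inhibition of the D1 response.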

[15] = biological target: Tyrosine-protein kinase Yes (Homo sapiens) (UniProt P07947); assay: qHTS for small molecule inhibitors of Yes1 kinase: Primary Screen (AID 686947); also: potency is read from the fitted curve at half-maximal effect; nearly all actives have a fitted effect of over 60% in size
Sequence of Tyrosine-protein kinase Yes (Homo sapiens) (P07947 whole entry, looked up): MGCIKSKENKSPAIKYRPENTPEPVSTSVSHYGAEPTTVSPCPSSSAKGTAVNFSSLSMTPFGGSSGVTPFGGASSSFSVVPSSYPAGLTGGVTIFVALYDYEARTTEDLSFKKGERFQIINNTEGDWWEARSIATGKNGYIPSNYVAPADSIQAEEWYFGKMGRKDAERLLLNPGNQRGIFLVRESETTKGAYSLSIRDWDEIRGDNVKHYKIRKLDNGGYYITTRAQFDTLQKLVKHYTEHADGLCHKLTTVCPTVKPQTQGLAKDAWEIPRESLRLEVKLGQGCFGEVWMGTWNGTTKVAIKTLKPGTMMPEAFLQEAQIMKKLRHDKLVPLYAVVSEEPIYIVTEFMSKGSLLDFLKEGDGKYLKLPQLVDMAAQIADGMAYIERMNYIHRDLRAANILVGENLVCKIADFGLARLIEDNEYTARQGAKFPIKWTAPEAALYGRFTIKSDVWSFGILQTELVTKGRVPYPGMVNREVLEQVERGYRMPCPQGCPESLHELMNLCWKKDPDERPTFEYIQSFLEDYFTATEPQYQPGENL
Summary of the method: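 Yes1 (4 nM) preincubated 20 min with compound, then 60 min room-temperature reaction with 0.1 mM ATP and 0.3 mg/mL poly(E4Y) in pH 7.5 Tris, 10 mM MgCl2. ADP measured by ADP-Glo luminescence, normalised to enzyme/no-enzyme controls.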

[16] = qHTS for small molecule inhibitors of Yes1 kinase: Counter Assay (AID 686950);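 also: no kinase present so only ADP-Glo detection of a fixed ADP amount is tested; luminescence from ADP-Glo reporting ADP in a fixed ATP and ADP mixture; series mostly up to about 77 µM; 0% = DMSO wells with ATP plus ADP and -100% = ATP-only wells without ADP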
Summary of the method: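 Luminescence read-out from ADP-Glo quantifies a fixed ADP amount (0.02 mM ADP with 0.08 mM ATP) after 60 min at room temperature; signal is normalized between DMSO wells with ATP/ADP and with 0.1 mM ATP alone.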

[17] = qHTS for compounds that reverse cellular toxicity of Amyloid beta (A-beta) peptide in yeast: LOPAC Validation Assay (AID 720559);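 also: plate controls were DMSO for no effect and equimolar ferric chloride plus clioquinol rescue for full effect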
Summary of the method: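 Here, A-beta-toxic yeast grow with test compounds at 30 C for 48 hr before optical density at 600 nm is recorded; data are normalized against DMSO and the FeCl3-clioquinol control.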

[18] = qHTS for Activators of Parkin Expression: LOPAC Validation Assay (FLuc Reporter) (AID 720573; also: potency is read from the fitted curve at half-maximal effect)
Summary of the method: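 Readout is FLuc luminescence from neuronal reporter cells (Parkin promoter, FLuc plus NLuc) after 24 h compound exposure in dose response. Values normalized to neutral DMSO and positive-control compounds.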

[19] = biological target: Hexokinase-4 (Homo sapiens) + Glucokinase regulatory protein (Homo sapiens) (UniProt P35557+Q14397); assay: qHTS assay for inhibitors of recombinant human GCK-GKRP interaction: Diaphorase-coupled assay (AID 743205)
Sequence of Hexokinase-4 (Homo sapiens) + Glucokinase regulatory protein (Homo sapiens) (P35557 whole entry, looked up): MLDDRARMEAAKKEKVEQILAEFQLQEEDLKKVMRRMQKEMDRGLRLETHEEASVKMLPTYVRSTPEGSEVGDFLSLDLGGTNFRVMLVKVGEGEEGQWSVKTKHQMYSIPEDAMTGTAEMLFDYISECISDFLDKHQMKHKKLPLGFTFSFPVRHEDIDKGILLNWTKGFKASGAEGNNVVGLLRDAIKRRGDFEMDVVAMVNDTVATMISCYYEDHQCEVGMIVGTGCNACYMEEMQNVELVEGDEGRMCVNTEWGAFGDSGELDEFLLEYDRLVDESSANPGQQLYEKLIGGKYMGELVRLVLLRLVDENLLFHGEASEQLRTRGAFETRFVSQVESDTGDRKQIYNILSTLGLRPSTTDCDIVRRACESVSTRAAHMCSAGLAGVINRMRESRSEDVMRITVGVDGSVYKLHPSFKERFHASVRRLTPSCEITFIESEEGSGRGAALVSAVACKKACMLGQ
Sequence of Hexokinase-4 (Homo sapiens) + Glucokinase regulatory protein (Homo sapiens) (Q14397 whole entry, looked up): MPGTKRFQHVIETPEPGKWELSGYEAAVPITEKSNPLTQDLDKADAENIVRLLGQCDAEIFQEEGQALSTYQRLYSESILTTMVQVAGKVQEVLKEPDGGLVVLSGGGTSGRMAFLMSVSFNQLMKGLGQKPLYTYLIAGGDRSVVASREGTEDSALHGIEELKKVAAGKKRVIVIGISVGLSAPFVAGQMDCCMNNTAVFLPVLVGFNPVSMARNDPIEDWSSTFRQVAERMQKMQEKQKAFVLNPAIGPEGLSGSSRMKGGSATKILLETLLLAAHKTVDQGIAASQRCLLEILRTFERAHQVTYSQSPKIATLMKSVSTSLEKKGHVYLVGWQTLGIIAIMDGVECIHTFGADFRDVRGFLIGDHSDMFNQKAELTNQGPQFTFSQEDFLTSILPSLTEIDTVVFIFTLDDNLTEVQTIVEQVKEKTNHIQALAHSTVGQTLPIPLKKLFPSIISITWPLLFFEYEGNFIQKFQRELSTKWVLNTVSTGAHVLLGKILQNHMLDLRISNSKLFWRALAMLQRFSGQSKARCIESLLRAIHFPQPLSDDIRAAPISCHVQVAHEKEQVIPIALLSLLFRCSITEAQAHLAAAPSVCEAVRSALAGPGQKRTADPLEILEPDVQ
Summary of the method: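 Signal derives from resorufin generated by diaphorase, linked to GCK turnover of glucose (5 mM) and ATP (0.4 mM). Enzyme complex was added after a 20-minute compound preincubation and monitored for 30 minutes.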

O=Nc1c(-c2c(O)[nH]c3ccccc23)[nH]c2ccccc12
inactive: outcome [1] | outcome [2] | outcome [3] | activation [4] -6% | outcome [5] | outcome [6] | outcome [7] | Potency [8] | Potency [9] | outcome [11] | outcome [12] | outcome [13] | outcome [14] | outcome [16] | outcome [17] | outcome [19]
active: Potency [10] 11.2 µM | Potency [15] 0.772 µM | Potency [18] 10.3 µM
